# Lamin A splicing – modulators of lamin A splicing. HeLa LMNA splicing GFP/RFP minigene ratio, 48 h. Potency, µM (series often up to 46.1 µM), without a hit: top-dose ratio change, negative = inhibition, usual class: inhibitors. 200,000 tested, 0.01% active; active means well fitted inhibition curve with a large enough effect in the signal ratio, with a control signal flat, not every such curve was filed as active; inconclusive means small, poorly fitted or top-dose-only effect, or effect the other way, or a change in a side signal; the % refers to the signal ratio; further: potency means the concentration at half of the fitted maximal effect
#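 S3 HeLa stable clones carrying a lamin A-EGFP splicing minigene plus DsRed2 were seeded at 600 cells/well in Opti-MEM with 2% FBS, pin-dosed and incubated 48 h at 37°C. Acumen cytometry (488 nm) gave the GFP/RFP total-intensity ratio.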
# HPGD inh – blocks human HPGD enzyme activity. 150,000 tested, 4.3% active. Potency, µM, for inactives: top-dose activity change, negative = inhibition, hits mostly inhibitors. P15428. purified HPGD, NADH fluorescence kinetic, PGE2 substrate; further: potency means the concentration at half of the fitted maximal effect
#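 20 nM HPGD preincubated 15 min at room temperature with compound in 50 mM Tris-HCl pH 8, 0.01% Tween 20. Started with 1 mM NAD+ and 30 uM prostaglandin E2; NADH fluorescence (360/450 nm) read 5 times over 30-s intervals, last minus first.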
# 12-hLO inh – blocks human 12-lipoxygenase activity | purified 12-hLO, xylenol orange hydroperoxide absorbance | Potency, µM (doses to about 57.1 µM), without a hit: top-dose activity change, negative = inhibition, usual class: inhibitors | 150,000 tested, 0.12% active | AID 1452; active means well fitted inhibition curve with a large enough effect; inconclusive means small, poorly fitted or top-dose-only effect; further: potency means the concentration at half of the fitted maximal effect; nearly all actives have a fitted effect of over 55% in size
# Target sequence (P18054 whole entry, looked up): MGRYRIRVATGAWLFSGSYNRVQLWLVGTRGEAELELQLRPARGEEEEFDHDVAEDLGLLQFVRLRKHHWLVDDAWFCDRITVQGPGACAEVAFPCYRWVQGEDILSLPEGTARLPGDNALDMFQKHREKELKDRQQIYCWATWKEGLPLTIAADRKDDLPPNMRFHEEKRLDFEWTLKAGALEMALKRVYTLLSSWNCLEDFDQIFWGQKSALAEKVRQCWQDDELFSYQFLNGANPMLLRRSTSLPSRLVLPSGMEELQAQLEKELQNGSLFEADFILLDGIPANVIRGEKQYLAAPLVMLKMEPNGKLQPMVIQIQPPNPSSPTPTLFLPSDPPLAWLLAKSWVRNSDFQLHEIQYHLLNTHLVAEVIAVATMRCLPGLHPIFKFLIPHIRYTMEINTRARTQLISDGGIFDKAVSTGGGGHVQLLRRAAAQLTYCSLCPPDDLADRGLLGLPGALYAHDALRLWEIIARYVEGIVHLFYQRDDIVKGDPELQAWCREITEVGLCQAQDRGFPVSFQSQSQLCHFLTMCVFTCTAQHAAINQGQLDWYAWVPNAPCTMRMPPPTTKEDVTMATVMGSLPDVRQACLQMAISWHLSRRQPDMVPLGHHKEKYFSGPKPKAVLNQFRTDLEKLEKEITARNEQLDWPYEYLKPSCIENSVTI
#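 Lipoxygenase turnover measured by absorbance at 573 and 405 nm after Fe-XO development. Human 12hLO 150 nM, arachidonate 40 uM, pH 7.0 Hepes buffer with detergent; 15 min compound preincubation, 30 min reaction.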
# PNC inhibitor – blocks assembly of the perinucleolar compartment; PC3M PTB-GFP, PNC prevalence imaging, 16 h; hits give low values; activity change (PNC), negative = inhibition, % at 10 µM; 140,000 tested, 3.1% active;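 active means readout at or below -70, meaning at least 70% loss of cells showing the perinucleolar compartment, a nuclear body marking cancer cells; inconclusive means readout between -30 and a set limit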;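 further: plate controls were DMSO wells for no effect and camptothecin positive control wells for full effect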
#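 PC3M cells stably expressing PTB-GFP, 750–1000 cells/well, treated 16 h at 37 °C with compound (23 nl of library stock), in duplicate. After paraformaldehyde fixation and Hoechst stain, imaged at 20x; PNC prevalence scored by image analysis.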
# ALDH1A1 block – ALDH1A1 (human) enzyme inhibition; 220,000 tested, 7.3% active; Potency, µM (doses to about 75.3 µM), without a hit: at the highest dose activity, negative = inhibition, hits mostly inhibitors; AID 1030; Purified ALDH1A1, NADH fluorescence, propionaldehyde substrate;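 further: potency means the concentration at half of the fitted maximal effect; plate controls were no enzyme wells and a reference inhibitor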
# The depositor's hits bear a star; ? = inconclusive; · = no result shown; [ ] = another dose, or the depositor's remark. This is a sample that favours compounds with a hit; in the whole collection about 10% have one here. Unless noted, the call rests on the fitted dose curve; in most records, active means well fitted inhibition curve with a large enough effect (not every such curve was filed as active); inconclusive means small, poorly fitted or top-dose-only effect, or another doubt; inactive means no such curve, though single readings can be large or run the other way. Unless noted, on the % scale 0 is the no-effect control and ±100 the full control effect.
SMILES,Lamin A splicing,HPGD inh,12-hLO inh,PNC inhibitor,ALDH1A1 block
CCN(CC)CCCn1c(-c2ccccc2)nc2c(N(CCOC)CCOC)nc(C)nc21,·,?,-3%,·,?
COc1ccc(C(=O)/C=C2/Sc3cc4c(cc3N2C)OCO4)cc1,-7%,·,1%,-6,?
CCCCCCCCCCCCCCCCCC(=O)NCC(COP(=O)([O-])OCC[N+](C)(C)C)OCC (configuration not stated),?,-14%,·,·,-6%
Cc1ccc(-c2nn(CC(=O)NCCN3CCOCC3)c(=O)c3ccccc23)cc1,-17%,-5%,5%,-10,1%
CC1CCc2c(sc(NC(=O)CCCn3cnc([N+](=O)[O-])n3)c2C(N)=O)C1 (configuration not stated),12%[46 µM],·,·,·,-13%
COc1cc2c(cc1OC)C(=S)NC(C)(C)C2,-11%,-12%,-14%,-7,25µM*
O=C(Cn1cnc(S(=O)(=O)N2CCCC2)c1)Nc1ccc(OC(F)(F)F)cc1,-13%[46 µM],·,·,·,·
O=C(NNC(=S)Nc1ccccc1)c1ccc2ncccc2c1,·,·,·,·,22µM*
COc1ccc(-n2ncc(Cl)c(Cl)c2=O)cc1,·,·,·,·,10µM*
C=CCNC(=S)Nc1ccc2nsnc2c1,?,-11%,-1%,32,-6%
Fc1ccc(C2NC(=S)NC3=C2N2CCC3CC2)cc1 (configuration not stated),-4%,-5%,4%,?,14µM*
Cc1ccc(C(=O)NC(=S)Nc2ccc(Oc3ccc(Cl)cc3)cc2)cc1,-7%,-10%,-8%,23,18µM*
Cc1cc(C)c(C(=O)/C=C/c2ccco2)c(=O)[nH]1,16%[46 µM],·,·,·,11µM*
CC(C)CCCC(C)C1CCC2C3C(=O)C=C4CC(O)CC[C@@]4(C)C3CC[C@@]12C (some centres not stated),3%,-10%,1%,·,-6%
CCCCC[C@H](O)/C=C/[C@@H]1[C@H]2C/C(=C/CCCC(=O)O)O[C@H]2C[C@H]1O,·,-15%,2%,·,21%
CC(C)(C)c1ccc(C(=O)N2CCN(CCc3ccccn3)CC2)cc1,3%[46 µM],·,·,·,·
O=C(CN1CCN(c2ncccn2)CC1)Nc1ccccc1-n1cccc1,9%,-14%,1%,84,14µM*
Clc1ccc(Cl)c(Nc2ccnc(SCc3ccccc3)n2)c1,·,-1%,3%[11.4 µM],·,-8%[13.5 µM]
CCN(CC)C(=O)c1sc2c(c1C)c(=O)n(CCc1ccccc1)c(=O)n2Cc1cc(C)ccc1C,12%[46 µM],·,·,·,·
COc1ccc(S(=O)(=O)NCc2ccccc2)cc1,-7%,-15%,0%,?,?
CCOc1ccc(C(=O)NC(=S)Nc2ccc(N3CCCCC3)cc2)cc1[N+](=O)[O-],-2%,32µM*,-1%,39,11µM*
O=C(NN=C1CCCC1)c1sc2ccccc2c1Cl,-13%[46 µM],·,·,·,16µM*
Cc1ccnc(NC(=S)NC(=O)c2ccco2)c1,1%,-11%,4%,40,-14%
COc1ccc(NC(=S)NNS(=O)(=O)c2ccc3ccccc3c2)c(OC)c1,-7%[46 µM],·,·,·,22µM*
COC(=O)c1cc(=O)n(Cc2ccc3c(c2)OCO3)c(=Nc2ccccc2)s1,?,-21%,-2%,-18,0.63µM*
SMILES,Lamin A splicing,HPGD inh,12-hLO inh,PNC inhibitor,ALDH1A1 block
N#Cc1nc(COc2ccc(Cl)cc2)oc1N1CCCCCC1,0%,?,-11%,?,?
COc1c(Cl)cc(C(=O)Nc2ccccc2C(=O)O)cc1Cl,?,14µM*,2%,45,13µM*
CC(Sc1nc(N2CCCCC2)c2c(c1C#N)CCCC2)C(=O)O (configuration not stated),15%,-15%,-1%,-117*,-4%
COc1cccc(NC(=O)C2CC(=O)n3cnnc3S2)c1 (configuration not stated),2%,16µM*,-12%,9,0.71µM*
CCc1ccc(-c2nc(-c3cc4ccccc4oc3=O)sc2C)cc1,-4%[46 µM],·,·,·,·
O=C(CCc1ccccc1)NNC(=O)Cc1ccc(Cl)cc1,·,·,·,·,-3%
CCOC(=O)c1ccc(NC(=O)COCc2cc(-c3ccc4c(c3)OCO4)on2)cc1,5%[46 µM],·,·,·,·
O=[N+]([O-])c1ccc(O)c(/C=N/n2c(CO)nc3ccccc32)c1,·,·,·,·,3.2µM*
Cc1nc(-c2ccc(O)c(O)c2)cs1,15%,22µM*,-17%,?,?
CCOC(=O)C(C)Sc1nc2c(c(=O)[nH]c(=O)n2C)n1CCc1ccccc1 (configuration not stated),-2%,-15%,-3%,-5,13µM*
CC(N)=NCCCC[C@H](N)C(=O)O,·,-5%,-3%,·,-4%
CNC(=O)C(=O)NCC1OCCCN1S(=O)(=O)c1cccs1 (configuration not stated),3%,-2%,1%,17,?
CC(C)C(NC(=O)Cc1ccccc1[N+](=O)[O-])C(C)C,-10%,·,-1%,-22,12%
CCCOc1ccc(NC(=O)C(=O)NCCCn2ccnc2)cc1,0%,-10%,1%,7,8%
Cn1c(=O)c(Cc2ccccc2)c(O)c2ccccc21,-4%,?,1%,-28,?
CCOC(=O)N1CCC(NC(=O)CCN2C(=O)C3C4C=CC(C4)C3C2=O)CC1 (configuration not stated),-1%,-7%,-3%,-101*,-12%
CCc1ccccc1NC(=O)c1oc(=O)c2ccccc2c1-c1ccccc1,-6%[46 µM],·,·,·,·
COc1ccc(S(=O)(=O)N2CCN(C(=O)c3c(C)nn(-c4ccccc4)c3Cl)CC2)cc1,?,-16%,-14%,-8,32µM*
Cc1cc(-n2c(C)cc(C(=S)N3CCOCC3)c2C)ccc1Br,?,10µM*,-13%,-17,11µM*
Cc1ccc(-c2cn(-c3ccccc3)c(SCC(=O)NC3CCS(=O)(=O)C3)n2)cc1C (configuration not stated),20%,-11%,-3%,-83*,14µM*
COc1ccc(C(=O)CSc2nnc(-c3ccccn3)n2Cc2ccco2)cc1,0%,·,-2%,-28,22µM*
Cc1ccc(N2NC(=O)/C(=C/c3ccc(-c4ccc(Cl)c(C(=O)O)c4)o3)C2=O)cc1,·,·,·,·,8.9µM*
COc1ccc(CNCCCSc2nnnn2C)c(OC)c1,10%[46 µM],·,·,·,·
C=CCn1c(SCc2csc(C)n2)nc2sc3c(c2c1=O)CCCC3,?,-14%,-2%,30,?
Cc1ccc(C)c(/C(O)=C2/C(=O)C(=O)N(CCN3CCOCC3)C2c2ccco2)c1 (configuration not stated),10%,?,-12%,-29,10µM*
CC(C)NC(=O)NC(=O)COC(=O)c1ccc(OC(F)(F)F)cc1,15%,-14%,1%,-89*,7%
O=C(/C=C/c1ccco1)N1CCN(C/C=C/c2ccccc2)CC1,-16%,-23%,-2%,?,13µM*
